Compound activity (PubChem)
A selection: hits, their analogues and other compounds. The true share with any hit is near 9.4%.
HTT ATP protect – cytoprotection in Huntington HTT-Q103 PC12 cell model | Potency, µM (top dose mostly 56.4 µM), most hits filed as activators | hit rate 0.14% among 230,000 | PC12 HTT-Q103 induced, cytoprotection, ATP luminescence, 40 h | AID 1471; further: nearly all actives have a fitted effect of over 45% in size
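Stable PC12 Q103-GFP cells in serum-supplemented, phenol red-free DMEM; induction by tebufenozide at 100 nM final; compound dose series; cell viability quantified luminescently from ATP.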
HPGD block – blocks human HPGD enzyme activity; purified HPGD, NADH fluorescence kinetic, PGE2 substrate; Potency, µM, actives largely listed as inhibitors; hit rate 4.3% among 150,000; active means well fitted inhibition curve with a large enough effect, not every such curve was filed as active; inconclusive means small, poorly fitted or top-dose-only effect, or another doubt; inactive means no such curve, though single readings can be large or run the other way
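NADH formation kinetics: reaction with 30 uM PGE2 and 1 mM NAD+ (final), 20 nM enzyme, Tris-HCl pH 8 with Tween 20, after 15 min compound preincubation at room temperature. Fluorescence change, last versus first of five reads.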
ALDH1A1 inh – ALDH1A1 (human) enzyme inhibition; AID 1030; P00352; hit rate 7.3% among 220,000; Potency, µM (titrated, usually from 75.3 µM), actives largely listed as inhibitors; Purified ALDH1A1, NADH fluorescence, propionaldehyde substrate; active means well fitted inhibition curve with a large enough effect, not every such curve was filed as active; inconclusive means small, poorly fitted or top-dose-only effect, or another doubt; inactive means no such curve, though single readings can be large or run the other way
Target sequence (P00352 whole entry, looked up): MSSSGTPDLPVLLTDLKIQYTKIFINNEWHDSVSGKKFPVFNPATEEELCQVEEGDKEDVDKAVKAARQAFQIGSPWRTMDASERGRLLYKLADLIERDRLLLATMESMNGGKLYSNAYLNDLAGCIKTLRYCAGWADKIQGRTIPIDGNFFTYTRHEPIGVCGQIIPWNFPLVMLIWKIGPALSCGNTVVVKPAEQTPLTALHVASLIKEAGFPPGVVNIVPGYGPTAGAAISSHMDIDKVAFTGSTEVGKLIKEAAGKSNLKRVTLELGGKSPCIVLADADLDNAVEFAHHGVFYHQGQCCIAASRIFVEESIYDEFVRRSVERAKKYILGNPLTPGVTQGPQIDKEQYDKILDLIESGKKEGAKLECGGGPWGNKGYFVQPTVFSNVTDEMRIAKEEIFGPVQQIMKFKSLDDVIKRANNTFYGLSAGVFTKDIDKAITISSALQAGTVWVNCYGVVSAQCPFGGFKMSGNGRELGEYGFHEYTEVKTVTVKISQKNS
HttQ103 aggreg – reduces HttQ103-GFP aggregates in PC12 cells; PC12 HttQ103-GFP aggregates, Acumen cytometry, 40 h; Potency, µM (doses to about 46.1 µM), hits mostly inhibitors; hit rate 1.1% among 220,000; AID 1688; further: nearly all actives have a fitted effect of over 60% in size
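Using laser scanning cytometry, GFP-positive aggregates were counted after lysis of PC12 cells induced with 100 nM tebufenozide to express HTT exon 1 Q103–GFP. Compounds were tested in titration.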
IMPase inh – cell-permeable inhibitors of inositol monophosphatase (IMPase). P97697. CHO-M1 cells, IP1 accumulation, HTRF TR-FRET ratio. inhibition (IP1 accumulation), % at 46.1 µM. 120,000 tested, under 10 active; active means well fitted curve in the direction sought with a large enough effect in the signal ratio, not every such curve was filed as active; inconclusive means small, poorly fitted or top-dose-only effect, or a change in a side signal; inactive means no such curve, though single readings can be large or run the other way; the % refers to the signal ratio;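 further: cells stimulated with carbachol in lithium chloride buffer; higher means more IMPase inhibition seen as more IP1 and lower FRET ratio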
Target sequence (P97697 whole entry, looked up): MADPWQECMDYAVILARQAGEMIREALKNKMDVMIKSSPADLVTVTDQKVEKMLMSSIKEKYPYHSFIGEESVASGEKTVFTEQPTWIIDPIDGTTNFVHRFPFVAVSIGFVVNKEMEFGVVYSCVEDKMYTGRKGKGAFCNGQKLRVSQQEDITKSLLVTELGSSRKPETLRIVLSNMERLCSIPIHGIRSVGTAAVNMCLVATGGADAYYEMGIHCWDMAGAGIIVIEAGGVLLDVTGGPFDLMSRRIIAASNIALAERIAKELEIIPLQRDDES
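Elevated IP1 in lysates lowers TR-FRET signal (665/620 ratio and 620 channel reported). Cells were CHO-M1, given carbachol (50 uM as added) plus 50mM LiCl, pH 7.4, 30 min, 37C; compounds titrated up to 46 uM; AC50 by Hill equation.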
IMPase Li cell – cell-permeable IMPase inhibitors with lithium potentiation. CHO-M1 cells, IP1 TR-FRET (IP-One), carbachol + lithium. Potency, µM (top dose mostly 59.4 µM), actives largely listed as inhibitors. hit rate 0.35% among 210,000;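 further: IP1 builds up when IMPase is blocked and the TR-FRET signal falls; nearly all actives have a fitted effect of over 50% in size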
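CHO cells stably expressing M1 receptor (2000/well, cultured 16–30 h) treated 30 min at 37C with compound plus low lithium. Cytosolic IP1 by TR-FRET (665/620 ratio and 620 channel) after 10 min lysis; AC50 by Hill fit.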
A number is an active result; - = inactive; ? = inconclusive; . = no result shown; ! = not confirmed by another sample; [ ] = dose if it differs, or a comment. Unless noted, the call rests on the fitted dose curve; in most records, active means well fitted curve in the direction sought with a large enough effect; inconclusive means small, poorly fitted or top-dose-only effect, or another doubt; inactive means no such curve, though single readings can be large; an effect the other way counts as inactive or inconclusive.

SMILES	HTT ATP protect	HPGD block	ALDH1A1 inh	HttQ103 aggreg	IMPase inh	IMPase Li cell
Cc1noc(C)c1C(=O)N1CCC2(CC1)CN(C(=O)Nc1cccc(F)c1)C2	-	-	-	.	.	-
CN(C(=O)COC(=O)c1cc(S(=O)(=O)N2CCOCC2)c(Cl)cc1Cl)C1CCS(=O)(=O)C1 (centres undefined)	-	.	-	-[9.22 µM]	.	-
CC(C)C(=O)c1cn(CC(=O)NCC2CCCO2)c2ccccc12 (centres undefined)	-[10 µM]	-	22µM	-	-	-
C[C@]12C=CC(=O)C=C1CC[C@@H]1[C@H]3C[C@@H](O)[C@](O)(C(=O)CO)[C@]3(C)C[C@H](O)[C@]12F	-[1.9 µM]	.	.	.	.	.
Cn1ncc(Cl)c1C(=O)Nc1cccc(Cl)c1	-[10 µM]	13µM	7.9µM	-	-	-
CCn1c2ccccc2c2cc(NC(=O)CNCC3CCCO3)ccc21 (centres undefined)	-	.	32µM	-	.	-
Cc1ccsc1/C=C1\SC(=S)N(CC2CCCO2)C1=O (centres undefined)	-[10 µM]	.	1µM	-[9.22 µM]	.	-
NC1=NC(=O)/C(=C/c2cn(CCC(=O)O)nc2-c2ccc(F)cc2)S1	-[10 µM]	25.1µM	-	-	-	-
COc1cccc(-c2cncnc2NCc2ccc(OC)cc2OC)c1	-	-	?	.	.	-
CCCN(CCC)S(=O)(=O)c1cccc(C(=O)Nc2ccc3c(c2)OCO3)c1	-	-	3.16µM	-	-	-
CC(C)CC(=O)NCCCCc1ccccc1	-[10 µM]	16µM	?	-	.	-
CCN(CC)S(=O)(=O)c1cccc(NC(=O)COC(=O)/C=C/c2ccco2)c1	-[10 µM]	-	25.1µM	-[9.22 µM]	.	-
O=C(O)c1ccccc1C(=O)Nc1n[nH]c(=S)s1	-	8.9µM	6.3µM	-	-	-
Cc1nn(C(=O)COc2ccccc2Br)c(C)c1Sc1ccccc1	.	.	.	.	-	.
CCN(CC)S(=O)(=O)c1ccc2c(c1)nc(CCC(=O)O)n2CC	-	.	-	-	.	-
COc1ccccc1NC(=O)CNC(=O)c1ccccc1C	-	20µM	-	-[9.22 µM]	-	-
O=C1C(Cl)=C(NCCN2CCCCC2)C(=O)c2ccccc21	-	.	-	?	.	-
O=C(Oc1c(Br)cc([N+](=O)[O-])cc1Br)c1cccnc1	-[10 µM]	-	-	35.5µM	.	-
CN(C)C1C(=O)C(C(N)=O)=C(O)[C@@]2(O)C(=O)C3=C(O)c4c(O)ccc(Cl)c4C(O)[C@H]3C[C@@H]12 (some centres undefined)	-	-	-	.	.	-
Cc1ccc(NCCC(=O)c2ccc(Cl)c(Cl)c2)cc1	-	-	0.79µM	?	-	-
C[N+]1(Cc2ccccc2)CCC(C(=O)OCC2CCCC2)CC1 (centres undefined)	-	.	-	.	.	-
COC(=O)CNc1n[nH]c(=S)[nH]c1=O	-	-	-	-	?	11µM
Fc1ccccc1-c1nc(N2CCN(c3cccc(Cl)c3)CC2)c2ccccc2n1	.	.	.	.	-	.
CC(C)=CCC/C(C)=C/CO/N=C1/C[C@@H](O)[C@@H](O)[C@@H]2[C@@H]3C(=O)N(C4CCCCC4)C(=O)[C@H]3CC[C@H]12	-[10 µM]	.	-[13.5 µM]	.	.	.
O=C1/C(=C\c2ccco2)SC(=S)N1c1ccc(O)cc1	.	-	?	-	.	-
SMILES	HTT ATP protect	HPGD block	ALDH1A1 inh	HttQ103 aggreg	IMPase inh	IMPase Li cell
Cc1ccc(NC(=O)Cn2cc(C(=O)c3cccs3)c3ccccc32)cc1C	.	.	.	.	-	.
O=C(CCCn1c(=S)[nH]c2ccccc2c1=O)NC1CCCC1	-	14.1µM	?	-	-	-
O=C(c1cccc(S(=O)(=O)N2CCc3ccccc32)c1)N1CCN(c2ccccn2)CC1	-	.	12.6µM	?	.	-
O=C1c2c(O)ccc([N+](=O)[O-])c2C(=O)c2c([N+](=O)[O-])ccc(O)c21	-	?	-	.	.	-
Cc1ccc(-c2nn(C)c(=O)c3ccccc23)cc1CNC(=O)CN1CCOCC1	-	20µM	?	-	-	-
CCOc1ccc(Br)cc1S(=O)(=O)Nc1nc(CN2CCOCC2)nc2sc(C)c(C)c12	-	-	12.6µM	-	-	-
Cc1c(C(=O)N2CCOCC2)oc2c1C(=O)CC(C)(C)C2	-	-	-	-	-	-
Cc1cccc2cc3ccc4ccccc4c3cc12	-[10 µM]	?	?	.	.	-
Oc1c(I)cc(Cl)c2cccnc12	-	-	25µM!	10µM	-	-
Fc1ccccc1N1CCN(C(c2ccncc2)c2nnnn2C2CCCC2)CC1 (centres undefined)	-	-	25.1µM	-	-	-
Nn1c(Cc2cccc3ccccc23)nnc1SCc1ccccc1	-[10 µM]	12.6µM	-	-	.	-
CO/N=C(\c1nonc1N)N1CCN(c2ccc([N+](=O)[O-])cc2Cl)CC1	-	-	?	-	-	-
c1ccc(CCNc2nc(-c3cccnc3)cs2)cc1	-[10 µM]	-	?	-	-	-
COC(=O)C(CCSC)NC(=O)c1cc2c(n(-c3ccc(Cl)cc3)c1=O)CCCC2=O (centres undefined)	.	.	.	.	-	.
CCOC(=O)c1cc(C)sc1NC(=O)CCC(=O)O	-	-	-	-	-	-
CCOC(=O)[C@H](CCc1ccccc1)N[C@@H](C)C(=O)N1[C@H](C(=O)O)C[C@H]2CCC[C@@H]21	3.2µM	-	-	-	-	-
COc1ccc(C(=O)CN2CCN(S(=O)(=O)c3cccc([N+](=O)[O-])c3)CC2)cc1OC	-[10 µM]	?	20µM	-	-	-
N=c1n(CCO)c2ccccc2n1Cc1ccccc1F	.	.	.	.	-	.
CCOc1ccc(N(CC(=O)Nc2ccccc2C(=O)NC(C)CC)S(C)(=O)=O)cc1 (centres undefined)	.	-	-	-	.	-
COc1ccc(-c2nc(SCC(=O)Nc3cc(C)on3)n[nH]2)cc1	-	-	-	-	-	-
Cc1ccnc(NC(=O)CCC(=O)N(CC(=O)NC2CCCCC2)Cc2ccccc2)c1	-[10 µM]	.	-	-[9.22 µM]	.	-
CCn1cc(C(=O)NCc2ccco2)c(=O)c2cc(S(=O)(=O)N3CCCCCC3)ccc21	-[10 µM]	-	8.9µM	13µM	-	-
CCOc1ccc(NC(=O)CSc2ccccc2N)cc1	-	.	?	-	.	-
CC(=O)Nc1ccc(S(=O)(=O)Nc2nc3ccccc3nc2Nc2ccccc2)cc1	-[10 µM]	-	-	-	.	-
CC(C)(C)c1ccc(S(=O)(=O)Nc2ccccn2)cc1	.	.	32µM	.	.	-
